HP1b binding inh: inhibitors of HP1-beta chromodomain binding to methylated histone tails; P83916; AlphaScreen HP1-beta / biotin-H3K9me3 peptide binding; Potency, µM (highest dose often 114 µM), usual class: inhibitors; 390,000 compounds, 0.56% hits; AID 540317; also: nearly all actives have a fitted effect of over 70% in size
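Compound inhibition of the preformed complex between 50 nM HP1-beta and 50 nM biotinylated H3K9me3 peptide was read by AlphaScreen. Buffer was PBS pH 7.4 with 0.01% Tween-20. Incubations ran 30 min at room temperature, with 10 ug/mL donor/acceptor beads.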
JMJD2A Tudor inh: blocks the human JMJD2A Tudor domain. AlphaScreen JMJD2A-Tudor / H3K4me3 peptide binding. Potency, µM (series often up to 114 µM), most hits filed as inhibitors. 390,000 compounds, 4.4% hits. AID 504339; also: nearly all actives have a fitted effect of over 50% in size
PI5P4K alpha inh: inhibitors of human PI5P4K alpha; PI5P4Kalpha enzyme, ADP-Glo luminescence, 60 min; stronger effect = lower value; max response, %; 330,000 compounds, 1.2% hits; AID 652105; active = max response of -50% or lower; inconclusive = between -30% and -50%; inactive = -30% or higher; also: value at the top dose of about 77 µM
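Luminescence from ADP-Glo served as readout of PI5P4Kalpha activity in a qHTS format. Reaction: enzyme, substrate, compound, ATP at 5 microM final, 60 min at RT.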
G9a block: blocks human histone lysine methyltransferase G9a. Q96KQ7. G9a H3K9 monomethylation, AlphaScreen, 2 h. Potency, µM (series often up to 102 µM), most hits filed as inhibitors. 350,000 compounds, 8.8% hits; also: nearly all actives have a fitted effect of over 75% in size
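Step 1: enzyme (final 20 nM) with compound, 15 min RT. Step 2: substrate peptide 500 nM and SAM 20 uM, 2 h RT. Step 3: anti-H3K9me1 antibody and AlphaScreen beads, 10 min, then plate read.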
BAZ2B block: blocks human BAZ2B; AlphaScreen BAZ2B-H3K14Ac peptide displacement; Potency, µM (top dose mostly 114 µM), hits mostly inhibitors; 360,000 compounds, 4.4% hits; also: nearly all actives have a fitted effect of over 60% in size
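BAZ2B 50 nM plus b-H3(5-23)K14Ac 50 nM, PBS pH 7.4/0.01% Tween-20, 30 min RT; compound added (max 110 uM), 30 min RT; streptavidin donor/Ni-chelate acceptor beads 10 ug/mL final, 20 min dark; AlphaScreen read.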
PLK1 PBD block: blocks phosphopeptide binding to human PLK1 polo-box domain. Plk1 PBD binding of FITC phosphopeptide, fluorescence polarization. 360,000 compounds, 2.8% hits. Potency, µM, actives largely listed as inhibitors. AID 720504. P53350; also: series mostly up to about 57 µM; nearly all actives have a fitted effect of over 65% in size
Target sequence (P53350 whole entry, looked up, the tested form may be a part): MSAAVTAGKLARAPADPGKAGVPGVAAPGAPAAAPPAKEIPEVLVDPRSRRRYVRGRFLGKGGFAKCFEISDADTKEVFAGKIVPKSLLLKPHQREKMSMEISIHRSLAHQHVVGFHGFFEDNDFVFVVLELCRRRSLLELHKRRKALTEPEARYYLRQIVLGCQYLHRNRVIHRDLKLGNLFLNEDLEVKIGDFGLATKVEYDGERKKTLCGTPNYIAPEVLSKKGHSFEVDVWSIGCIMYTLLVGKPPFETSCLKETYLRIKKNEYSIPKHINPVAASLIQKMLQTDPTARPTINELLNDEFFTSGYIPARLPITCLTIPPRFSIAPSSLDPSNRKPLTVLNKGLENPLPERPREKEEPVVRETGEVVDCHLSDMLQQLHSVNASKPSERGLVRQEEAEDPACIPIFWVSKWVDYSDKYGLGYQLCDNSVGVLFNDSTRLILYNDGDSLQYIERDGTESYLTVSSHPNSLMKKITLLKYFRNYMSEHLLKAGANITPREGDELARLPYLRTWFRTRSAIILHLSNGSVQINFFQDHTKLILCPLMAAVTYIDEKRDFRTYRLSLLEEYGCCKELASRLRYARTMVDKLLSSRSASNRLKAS
Large screens that a line does not name were inactive. The list is not random: actives were taken first. Their share in the collection is about 12%. Unless noted, calls follow the shape of the dose curve; as a rule, active = well fitted curve in the direction sought with a large enough effect; inconclusive = small, poorly fitted or top-dose-only effect, or another doubt; inactive = no such curve, though single readings can be large; an effect the other way counts as inactive or inconclusive.

CC(O)CNc1nc2sc3c(c2c(=O)n1CCc1ccccc1)CCCCC3 (stereo unspecified)	HP1b binding inh inconclusive, JMJD2A Tudor inh inconclusive, G9a block 50.1µM, BAZ2B block inconclusive
O=[N+]([O-])c1cccc(N/N=C/c2cccc(O)c2O)c1	PI5P4K alpha inh inconclusive, G9a block 22µM, BAZ2B block inconclusive
CCCN(CCC)C(=O)Cn1c(SCc2cccc(C(F)(F)F)c2)nc2cccnc21	none (no result: PI5P4K alpha inh, PLK1 PBD block)
CCc1ccc(NC(=O)Cn2c(=O)n(CC3CCCO3)c(=O)c3cc(OC)c(OC)cc32)cc1 (stereo unspecified)	none (no result: PI5P4K alpha inh, PLK1 PBD block)
CCOC(=O)c1c(NC(=O)C2C3C=CC(C3)C2C(=O)O)sc2c1CCCC2 (stereo unspecified)	none
Cc1nc(-c2ccccc2)sc1C(=O)NN	G9a block inconclusive
CN(C)c1ccc(/C=C/C=C2/SC(=S)N(c3ccccc3)C2=O)cc1	JMJD2A Tudor inh 5.6µM, PI5P4K alpha inh inconclusive, G9a block inconclusive, BAZ2B block inconclusive
Cc1c(C2=CCN(S(=O)(=O)c3ccc(Cl)cc3)CC2)c2ccccc2n1CC(=O)N1CCCC1	BAZ2B block inconclusive (no result: PI5P4K alpha inh, PLK1 PBD block)
CSc1ccc(C2N=C(c3ccccc3)NO2)cc1 (stereo unspecified)	G9a block inconclusive
CCC(=O)N1CCc2cc(S(=O)(=O)NC(C(=O)NCCc3ccc(Cl)cc3)C(C)C)ccc21 (stereo unspecified)	none (no result: PI5P4K alpha inh, BAZ2B block, PLK1 PBD block)
CCOC(=O)c1ccc(NC(=O)Nc2ncccc2C)cc1	none
O=C1NC[C@@H](CCCCN2CCN(CCc3ccccc3)C(=O)C2=O)N(Cc2ccccc2)C1=O	none (no result: HP1b binding inh, JMJD2A Tudor inh, G9a block, BAZ2B block)
CC(=O)c1cccc(S(=O)(=O)Nc2ccc(N3CCOCC3)cc2)c1	G9a block 50µM
CCCC1=C(C(=O)OCC)C(c2ccc(N(C)C)cc2)n2ncnc2N1 (stereo unspecified)	JMJD2A Tudor inh inconclusive, G9a block 45µM, BAZ2B block inconclusive (no result: PI5P4K alpha inh)
CC(C)(C)NC(=O)Cn1c(SCC(N)=O)nc2ccccc21	JMJD2A Tudor inh 20µM, PLK1 PBD block 15µM
CCCCCCCn1c(=N)n(CC(O)c2ccco2)c2ccccc21 (stereo unspecified)	G9a block 79.4µM
Cc1oc(/N=C/c2c(O)ccc3ccccc23)c(C#N)c1C	G9a block 1.6µM (no result: HP1b binding inh, JMJD2A Tudor inh, PI5P4K alpha inh, BAZ2B block, PLK1 PBD block)
COC(=O)CSC1=C(C#N)C(=O)NC(c2ccccc2)S1 (stereo unspecified)	JMJD2A Tudor inh inconclusive, PI5P4K alpha inh -56, G9a block inconclusive, BAZ2B block 50µM, PLK1 PBD block inconclusive
C[C@H]1CN=C(N(C)C)N1CCCC1CCCCC1	none
Clc1cccc(CNc2ccn3nc(-c4cccs4)cc3n2)c1	none (no result: HP1b binding inh, JMJD2A Tudor inh, G9a block, BAZ2B block)
O=C(Nc1cc2c(oc1=O)CCCC2=O)c1cccc(Cl)c1	none (no result: PI5P4K alpha inh)
Cc1cc2c(cc(C(=O)N3CCC(C(=O)N4CCCC4)CC3)n2Cc2c(F)cccc2Cl)o1	JMJD2A Tudor inh 56µM, G9a block 50µM, BAZ2B block inconclusive
O=[N+]([O-])c1ccccc1S(=O)(=O)N1CCN(C2CCCC2)CC1	HP1b binding inh inconclusive, JMJD2A Tudor inh 1.78µM, BAZ2B block 79.4µM (no result: G9a block)
CCN(CCO)Cc1cc(=O)oc2c(C)c(C)ccc12	G9a block 50.1µM (no result: PI5P4K alpha inh)
Cc1cccc(/C=N/n2c(C3CCCCC3)n[nH]c2=S)c1	JMJD2A Tudor inh 56.2µM, G9a block 2.51µM, BAZ2B block inconclusive, PLK1 PBD block 26.7µM
CCOc1ccc(NC(=O)c2cc3c(s2)-c2ccccc2OC3)cc1	none (no result: PI5P4K alpha inh, PLK1 PBD block)
CCCn1c(C)cc(/C=C(\C#N)C(=O)O)c1C	none
COc1cccc(NC(=S)/C(=C(\[O-])c2ccc([N+](=O)[O-])cc2)[n+]2ccccc2)c1	G9a block 45µM, BAZ2B block 50µM, PLK1 PBD block 7.5µM
Cc1cc(C(=O)OCC(=O)N2c3ccccc3CC2C)c(C)o1 (stereo unspecified)	G9a block 11µM
CCOC(=O)CC1C(=O)NCCN1c1nc2ccc(C)cn2c(=O)c1/C=C1\SC(=S)N(CC(C)C)C1=O (stereo unspecified)	G9a block inconclusive, BAZ2B block 79µM
CC(O)[C@H]1CNCCN1CCc1cccc(F)c1 (stereo partly specified)	BAZ2B block inconclusive
CCc1ccccc1NC(=O)c1cc(-c2ccco2)on1	G9a block 40µM
